# Assay results from PubChem BioAssay.
# Activity calls are given as the source filed them.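 The calls were made as follows, unless noted: active = inhibition at or above 50% at 10 µM; inactive = inhibition below 50%.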
# Assays:
# [1] = inhibitors of TNFa-induced NFkB p65 translocation, primary screen, imaging, HUVEC, MLSMR starter and 10KST1 sets (AID 438;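 active = inhibition above 20% together with a positive visual image hit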;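 also: compound added about 3h40 before a 20 min TNFalpha stimulation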;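 as to inhibition: signal is the nuclear over cytoplasmic p65 intensity ratio per well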); conditions: HUVEC TNFa-induced p65 nuclear translocation; cell count: measured here: nuclei count (cytotoxicity indicator), at 2.08 µM; inhibition: at 2 µM, stronger effect = higher value, 0% TNFa-plus-vehicle, 100% no-TNFa wells
# [2] = reduction of polyQ htt aggregates in cells – imaging, exon1htt(103Q)mCFP cells, high-content imaging, primary screen (AID 483;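 active = visual image review flags a hit and inhibition of aggregation exceeds 20%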;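 also: compound exposure lasted 3 days before fixation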;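 as to nuclei count: percent of the per-plate median nuclei count of sample wells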); conditions: exon1htt(103Q)mCFP cell line, aggregate imaging, at 2 µM; inhibition of aggregation: stronger effect = higher value; nuclei count: measured here: cell count, toxicity
# [3] = endothelial E-selectin expression blockers – imaging, HUVEC, immunofluorescence, MLSMR starter and 10KST1 sets, primary screen (AID 487;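 active = visually confirmed hit in the image check and inhibition above 20%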;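 as to inhibition: signal is fraction of cell area covered by stained E-selectin grains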;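 as to nuclei count: 100% = median nuclei count of all wells on the same plate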); conditions: HUVEC TNFalpha-induced E-selectin immunofluorescence imaging, at 2 µM; inhibition: stronger effect = higher value; nuclei count: measured here: cell number, toxicity
# [4] = biological target: Voltage-gated potassium channel subunit beta-2 (Rattus norvegicus) (UniProt P62483); assay: inhibitors of rat Kvbeta2 reductase activity – biochemical, NADPH fluorescence, primary screen (AID 622;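 active = fluorescence slope higher than the sample average by over 3 SD, cut at about -0.22 in these data, passing the limit was not always enough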;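 also: slope of raw intensity against log time taken from 70 to 1610 s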); conditions: recombinant KvBeta, 4-cyanobenzaldehyde reduction, at 10 µM, stronger effect = higher value
# Sequence of Voltage-gated potassium channel subunit beta-2 (Rattus norvegicus) (P62483 whole entry, looked up): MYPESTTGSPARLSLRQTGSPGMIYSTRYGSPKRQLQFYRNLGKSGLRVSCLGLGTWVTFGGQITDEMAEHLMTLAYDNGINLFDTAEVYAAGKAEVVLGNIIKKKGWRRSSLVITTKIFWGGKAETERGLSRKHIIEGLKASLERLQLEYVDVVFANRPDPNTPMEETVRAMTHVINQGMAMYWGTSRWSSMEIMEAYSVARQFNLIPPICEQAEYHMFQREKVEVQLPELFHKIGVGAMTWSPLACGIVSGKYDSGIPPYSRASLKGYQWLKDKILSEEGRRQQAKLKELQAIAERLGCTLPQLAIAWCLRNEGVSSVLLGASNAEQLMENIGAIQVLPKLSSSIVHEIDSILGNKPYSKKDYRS
# [5] = biological target: Voltage-gated potassium channel subunit beta-2 (Rattus norvegicus) (UniProt P62483); assay: enhancers of rat Kvbeta2 NADPH turnover – biochemical, NADPH fluorescence, primary screen (AID 623;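 active = NADPH fluorescence slope more negative than the mean of all samples by about 3 SD, 99.7% confidence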;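 also: fluorescence intensity change per second fitted from 20 to 320 s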); conditions: Recombinant KvBeta, NADPH fluorescence decrease slope, 10 min; at 10 µM; stronger effect = lower value
# [6] = biological target: Alpha-2C adrenergic receptor (Homo sapiens) (UniProt P18825); assay: compounds altering alpha2C-coupled GIRK flux – cell-based, HEK293 alpha2C/GIRK1/2, thallium flux, primary screen (AID 624;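 active = fluorescence slope after compound addition differing from the mean of all screened samples at 99.7% confidence, in either direction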;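 also: slope of fluorescence ratio to pre-addition baseline per second over 15 to 24 s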); conditions: thallium flux BTC fluorescence, at 10 µM, actives lie on both sides
# Sequence of Alpha-2C adrenergic receptor (Homo sapiens) (P18825 whole entry, looked up): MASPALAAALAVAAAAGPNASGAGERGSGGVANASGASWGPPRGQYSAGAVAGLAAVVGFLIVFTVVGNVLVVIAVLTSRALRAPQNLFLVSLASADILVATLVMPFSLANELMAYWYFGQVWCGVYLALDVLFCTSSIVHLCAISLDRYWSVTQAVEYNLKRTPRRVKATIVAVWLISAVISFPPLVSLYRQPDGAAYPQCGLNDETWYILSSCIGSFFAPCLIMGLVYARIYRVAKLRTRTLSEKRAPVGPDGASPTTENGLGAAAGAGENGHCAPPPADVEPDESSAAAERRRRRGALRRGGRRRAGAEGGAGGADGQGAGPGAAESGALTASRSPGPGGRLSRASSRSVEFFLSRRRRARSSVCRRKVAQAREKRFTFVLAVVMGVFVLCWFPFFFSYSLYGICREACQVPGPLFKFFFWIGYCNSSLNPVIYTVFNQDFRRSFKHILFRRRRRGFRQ
# [7] = blockers of RIG-like receptor reporter activation – cell-based, Sendai virus stimulus, luciferase, 10K MLSCN set, TLR/RLR signaling modifier project, primary screen (AID 602276); conditions: HEK293 RL24 IRF3 luciferase reporter, at 10 µM, stronger effect = higher value;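 also: firefly luciferase from ISG56 promoter only with Renilla not read in this screen; 0% = Sendai virus plus DMSO and 100% = medium plus DMSO without virus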
# [8] = TLR3 IRF3 reporter activation blockers – cell-based, poly I:C stimulus, luciferase, 10K MLSCN set, primary screen (AID 602277;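 active = inhibition of the reporter signal at or above 50%; inactive = inhibition below 50%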); conditions: HEK293-TLR3 RL24 IRF3 luciferase reporter, at 10 µM, stronger effect = higher value
Compound,cell count [1],inhibition [1],inhibition of aggregation [2],nuclei count [2] [%],inhibition [3],nuclei count [3] [%],fluorescence slope [4],NADPH fluorescence slope [5],slope [6],inhibition [7],inhibition [8]
O=C(NCCN1CCOCC1)C1CCC(=O)N1Cc1ccccc1Cl (stereo not drawn),648,-11.4% (inactive),7.5% (inactive),92.1,6.7% (inactive),87.7,-0.512 (inactive),2e-07 (inactive),0.00614 (inactive),10.4% (inactive),21% (inactive)
O=S(=O)(c1ccc(F)cc1)N1CCC(N2CCCC2)CC1,621,12.4% (inactive),5.9% (inactive),107,12.6% (inactive),107,-0.537 (inactive),-4.2e-05 (inactive),0.00636 (inactive),6.84% (inactive),45.9% (inactive)
CC(C)COC(=O)C(C#N)c1nc2ccccc2nc1N1CCN(Cc2ccccc2)CC1 (stereo not drawn),296,4.2% (inactive),3.4% (inactive),91.2,17.8% (inactive),87,-0.425 (inactive),8.1e-06 (inactive),0.00589 (inactive),14.6% (inactive),7.75% (inactive)
O=C(Nc1ccc2c(c1)OCCO2)c1cnc2n(c1=O)CCS2,550,-2.3% (inactive),9.3% (inactive),78.2,-8.2% (inactive),98.4,-0.57 (inactive),-5.8e-06 (inactive),0.00627 (inactive),-79.9% (inactive),-177% (inactive)
CC(=O)c1ccc(OCC(O)CN2CCN(Cc3ccc4c(c3)OCO4)CC2)cc1 (stereo not drawn),522,4.5% (inactive),-3.8% (inactive),87.9,-33.9% (inactive),108,-0.536 (inactive),-4.2e-05 (inactive),0.0062 (inactive),11.6% (inactive),40.6% (inactive)
COC(=O)c1cc2ccsc2n1CC(=O)N(C)c1ccccc1,623,-15.1% (inactive),-8.1% (inactive),117,-29.3% (inactive),92.2,-0.261 (inactive),4.1e-06 (inactive),0.00481 (inactive),13.3% (inactive),22.7% (inactive)
Fc1cccc(Nc2ncnc3c2cnn3-c2ccccc2)c1,644,-3.3% (inactive),0.4% (inactive),109,-51.7% (inactive),127,-0.57 (inactive),4.4e-06 (inactive),0.00538 (inactive),-54.2% (inactive),-148% (inactive)
COc1ccc(NC(=O)c2oc3ccccc3c2NC(=O)c2ccco2)cc1,317,-4.8% (inactive),23.6% (inactive),95.9,-4.1% (inactive),95.1,-0.411 (inactive),2.7e-05 (inactive),0.00551 (inactive),-10.3% (inactive),-48.1% (inactive)
COCCCNC(=O)CCCn1c(=O)c2ccccc2n(CC(=O)Nc2c(C)cccc2C)c1=O,709,-4.7% (inactive),-15.7% (inactive),105,-64% (inactive),99.1,-0.505 (inactive),2.2e-05 (inactive),0.00674 (inactive),8.62% (inactive),32.1% (inactive)
COc1ccccc1S(=O)(=O)Cc1ccc(C(=O)N2CCOCC2)o1,528,-7.1% (inactive),29% (inactive),86.6,-67.1% (inactive),107,-0.428 (inactive),-5.8e-05 (inactive),0.00635 (inactive),1.72% (inactive),33.5% (inactive)
NC(=O)C1(N2CCCCC2)CCN(CC(=O)Nc2cc(Cl)ccc2Cl)CC1,357,-3% (inactive),14.8% (inactive),86.2,26.7% (inactive),74.8,-0.583 (inactive),-5.7e-05 (inactive),0.00416 (inactive),-15.6% (inactive),-7.63% (inactive)
COc1ccc(-c2nc(CCNC(=O)c3ccco3)cs2)cc1OC,696,-9.6% (inactive),-8.9% (inactive),102,-4% (inactive),114,-0.524 (inactive),-2.4e-05 (inactive),0.00779 (inactive),22.7% (inactive),-5.2% (inactive)
CCN(CC)C(=O)Cn1ncc2c1-c1ccccc1OC2,597,0.5% (inactive),-64.7% (inactive),102,-54.6% (inactive),123,-0.588 (inactive),-4.7e-05 (inactive),0.00665 (inactive),7.79% (inactive),16.3% (inactive)
O=C(NCc1ccc2c(c1)OCO2)c1ccc(NS(=O)(=O)c2ccc3c(c2)OCCO3)cc1,499,-22.3% (inactive),20.4% (inactive),104,-0.9% (inactive),128,-0.615 (inactive),-2.7e-05 (inactive),0.00624 (inactive),10.8% (inactive),17.5% (inactive)
CCOc1ccccc1NC(=O)C1CCCN(S(=O)(=O)c2cccc3cccnc23)C1 (stereo not drawn),717,0% (inactive),14.7% (inactive),124,-55.7% (inactive),101,-0.55 (inactive),-3.3e-05 (inactive),0.00547 (inactive),19.8% (inactive),43.4% (inactive)
Cc1n[nH]c(C)c1N1C(=O)c2cccc3cc(Br)cc(c23)C1=O,476,5.9% (inactive),-9.9% (inactive),103,-36.7% (inactive),123,-0.375 (inactive),-7.7e-05 (inactive),0.00408 (inactive),1.78% (inactive),27.1% (inactive)
O=S(=O)(c1cccc(S(=O)(=O)N2CCC(N3CCCCC3)CC2)c1)N1CCOCC1,725,-4.8% (inactive),-6.3% (inactive),123,-3.7% (inactive),106,-0.469 (inactive),-1.3e-06 (inactive),0.00684 (inactive),7.24% (inactive),28.4% (inactive)
COc1ccc(CCNC(=O)c2cnn3ccccc23)c(OC)c1OC,779,-4.5% (inactive),-37.7% (inactive),108,-59.3% (inactive),115,-0.558 (inactive),-4.4e-06 (inactive),0.00687 (inactive),1.42% (inactive),-10.8% (inactive)
CCOC(=O)n1c(SCC(=O)N(CC)CC)nc2ccccc21,522,1% (inactive),10.7% (inactive),102,44.9% (inactive),93.9,-0.597 (inactive),-4.3e-05 (inactive),0.00594 (inactive),0.265% (inactive),-26.4% (inactive)
COc1ccc(CNC(=O)C(c2ccco2)N(Cc2cccs2)C(=O)Cc2cccs2)cc1 (stereo not drawn),658,9.5% (inactive),-14.3% (inactive),107,-44.5% (inactive),105,-0.6 (inactive),-8.4e-06 (inactive),0.00565 (inactive),13.1% (inactive),28.3% (inactive)
COC(=O)Cn1c(CN2CCOCC2)nc2c1c(=O)n(C)c(=O)n2C,666,-18.4% (inactive),6.2% (inactive),95.4,-0.7% (inactive),114,-0.418 (inactive),-5.7e-05 (inactive),0.00632 (inactive),6.17% (inactive),32.9% (inactive)
Cc1cc(NC(=O)CCCC(=O)Nc2ccc(F)cc2)no1,423,-10.5% (inactive),13.2% (inactive),72.2,-43% (inactive),107,-0.477 (inactive),9.1e-07 (inactive),0.0057 (inactive),5.46% (inactive),34.4% (inactive)
NC(=O)c1c(NC(=O)Cc2cccs2)sc2c1CCC2,537,-17.1% (inactive),12.6% (inactive),109,-43% (inactive),150,-0.483 (inactive),-6.1e-05 (inactive),0.00572 (inactive),-14.3% (inactive),-35.7% (inactive)
COC(=O)c1ccnc(/C=N/O)c1,715,-2% (inactive),-19.8% (inactive),112,11.2% (inactive),108,-0.578 (inactive),-2e-05 (inactive),0.00558 (inactive),15.5% (inactive),19.8% (inactive)
COc1ccc(C(=O)N2CCN(C3CCCCC3)CC2)c(OC)c1,324,-0.9% (inactive),-21.3% (inactive),83.3,-48.1% (inactive),138,-0.609 (inactive),-1.5e-05 (inactive),0.00408 (inactive),1% (inactive),12.4% (inactive)
Nc1nc(N2CCN(C/C=C/c3ccccc3)CC2)nc2ccccc12,563,7.3% (inactive),2% (inactive),69.5,-58.8% (inactive),139,-0.607 (inactive),-2.5e-05 (inactive),0.00297 (inactive),4.65% (inactive),7.48% (inactive)
CCCC(=O)Nc1cc(-c2nnc(OC)c3ccccc23)ccc1N1CCOCC1,385,-9.8% (inactive),-2% (inactive),105,-14.8% (inactive),112,-0.522 (inactive),-3.3e-06 (inactive),0.00489 (inactive),22.9% (inactive),27.2% (inactive)
Cc1cc(OCC(O)CN2CCN(CCO)CC2)ccc1C(C)C (stereo not drawn),428,-0.5% (inactive),16.4% (inactive),94.9,24% (inactive),93.2,-0.439 (inactive),-3.1e-05 (inactive),0.00431 (inactive),9.34% (inactive),29.3% (inactive)
